Assay results published in the supplement of paper PMC3334620.
Whole data set: some 33,000 sequences, median “E-score (-0.5 to 0.5)” near -0.017, cut for the highest 2% near 0.3. What follows is part of a selection rich in the highest values, with near analogues and random picks from the rest.

Biological target: T1, Sut1 (UniProt P53032)
T1 sequence: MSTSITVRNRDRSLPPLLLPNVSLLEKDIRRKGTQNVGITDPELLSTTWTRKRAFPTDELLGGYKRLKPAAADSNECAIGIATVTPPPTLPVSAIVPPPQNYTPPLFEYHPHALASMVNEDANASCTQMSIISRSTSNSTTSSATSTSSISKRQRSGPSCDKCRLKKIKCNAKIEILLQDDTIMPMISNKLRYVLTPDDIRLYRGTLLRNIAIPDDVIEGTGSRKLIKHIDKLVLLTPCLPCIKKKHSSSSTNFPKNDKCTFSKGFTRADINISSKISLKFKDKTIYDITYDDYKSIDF
Assay: PBM E-score (8-mer binding enrichment) (E-score (-0.5 to 0.5)); higher = stronger / more preferred TF binding
Settings: protein concentration: 200 nM; construct: GST-full length
Procedure, shortened: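 Yeast transcription factors, full-length or as DNA-binding domains, were expressed with a GST tag using PURExpress in vitro transcription/translation. At about 100-200 nM they were applied to universal all-10-mer Agilent arrays, double-stranded by primer extension on fresh or once-stripped slides. Fluorescent anti-GST detected bound protein, and masliner normalised the scans. E-scores for ungapped eight-base words, pooled with reverse complements, came from the Universal PBM Analysis Suite.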

| Sequence | PBM E-score |
| --- | --- |
| AAATTATG | 0.175 |
| TATTCGCA | 0.0506 |
| CACTAACG | -0.17 |
| AGACTCCC | -0.319 |
| CCCAACGC | -0.103 |
| ATAATTAT | 0.39 |
| CGAGGGTC | -0.194 |
| GAAGATTC | 0.171 |
| AATAAATT | 0.237 |
| ACCGCAAT | 0.1 |
| GTCCGACA | 0.366 |
| AGTACTCG | 0.0601 |
| AGCTTAAC | 0.0213 |
| TTACGTAA | -0.0108 |
| ACACTCGA | -0.106 |
| ATGAGACA | -0.0116 |
| CCGACACC | -0.0623 |
| AAGATCAA | 0.0587 |
| ACAGGACC | -0.108 |
| GGAGCGAA | 0.0455 |
| AGCCGGTG | 0.00841 |
| AGTTCTCC | 0.0174 |
| CGGGAGCA | -0.0121 |
| CCTCGGGC | -0.209 |
| ATTTTGTA | 0.318 |

| Sequence | PBM E-score |
| --- | --- |
| AGCAGTAA | 0.0389 |
| GCACAGTA | -0.0754 |
| AGAGTCCG | 0.449 |
| CTACTATC | 0.312 |
| GTCTCCGA | 0.338 |
| AACTGTCG | 0.00476 |
| TCCGGCGA | 0.301 |
| GAGAAGGC | -0.0615 |
| CGCTGTGA | -0.225 |
| ACAGATAT | 0.0244 |
| CGGAGCTA | 0.385 |
| ACTCGGAC | 0.411 |
| GGAAAGAC | -0.0333 |
| CCGCGAAC | 0.0271 |
| GCTCGCAA | -0.101 |
| AGAGTGGA | -0.0219 |
| GACTAATA | 0.196 |
| GTCGGATA | 0.143 |
| GAAACAAA | 0.321 |
| ATTCGGAC | 0.455 |
| GGAGTAAA | 0.333 |
| ATATGCAC | 0.133 |
| AGGCTGAC | -0.245 |
| GGAACCTA | -0.00606 |
| GTGCAGGA | -0.23 |

| Sequence | PBM E-score |
| --- | --- |
| CGCCGGCG | 0.375 |
| CACTCCGG | 0.476 |
| GGCGATGA | -0.143 |
| ATCTCCGC | 0.399 |
| CAGCTTGG | 0.0282 |
| CGGACTAG | 0.452 |
| CTCTTAAA | 0.302 |
| GCTCCCAC | -0.109 |
| ACTCATCG | 0.0167 |
| CGGACAAG | 0.22 |
| GATCGGAA | 0.159 |
| ATAAAAAT | 0.252 |
| CTCAGGAC | -0.127 |
| GCAACTCC | 0.299 |
| GGGCGTGA | -0.182 |
| AAATAAAG | 0.224 |
| GCGACCGC | -0.23 |
| CGAAATAA | 0.313 |
| CGCCGAAG | 0.0368 |
| GGTCCCGA | 0.093 |
| CCCCGGAA | 0.216 |
| ATAATTTC | 0.242 |
| TCAAGAAA | 0.316 |
| AATTAATT | 0.206 |
| AAGCACGC | -0.122 |

| Sequence | PBM E-score |
| --- | --- |
| AACTTCTA | 0.131 |
| ATCTTTCG | -0.00103 |
| CAACAGTC | 0.0186 |
| CCCTGCTC | -0.0773 |
| GAAGATTA | 0.109 |
| ATCTGGTG | -0.015 |
| AGTCCGAC | 0.477 |
| GACCCGTC | -0.239 |
| CGGGGTTA | 0.382 |
| ACGGAGAC | 0.232 |
| CAAGTTGC | 0.0786 |
| ATATTAAA | 0.37 |
| CGTAGCCC | -0.274 |
| ATAAAATA | 0.323 |
| AGGTCTTC | -0.256 |
| TACAACAA | 0.286 |
| AATTCGGC | -0.0483 |
| CATGTCCG | 0.382 |
| CCTAAAGA | 0.0405 |
| AGTAATAC | 0.133 |
| CGCATAAG | -0.0216 |
| TCCATGAA | 0.131 |
| ATCTGAGC | 0.113 |
| ACACCCTA | -0.127 |
| CTCTCGAA | -0.282 |

| Sequence | PBM E-score |
| --- | --- |
| CCTCCGGA | 0.374 |
| AAATCGGA | 0.397 |
| CGGGGACA | -0.0417 |
| ACGGAAAT | 0.344 |
| GCGACTAA | -0.0293 |
| TCCGGAAA | 0.411 |
| ATTTCAAA | 0.219 |
| GCATGCGA | 0.0246 |
| GCCCGACA | -0.106 |
| ATTACTCC | 0.318 |
| ATCGGAAA | 0.302 |
| ATCGGAAG | 0.253 |
| GCGCAGCA | -0.232 |
| AATATACT | 0.277 |
| ACGTCCGG | 0.101 |
| CAAGTCAG | -0.0539 |
| CGTCCGTC | -0.154 |
| ACACGGAA | 0.18 |
| AAACCCCC | -0.346 |
| ACGTCCGC | -0.121 |
| ATCTCCCC | -0.285 |
| GACCGGGC | -0.0226 |
| ATGTCCGA | 0.45 |
| CTATCTCC | 0.114 |
| ATAATTAG | 0.235 |

| Sequence | PBM E-score |
| --- | --- |
| CGCCGGAA | 0.132 |
| ACTCCTGC | 0.0597 |
| CCGGAAGG | 0.169 |
| AGAGTTCA | -0.0646 |
| ATTTCGGG | 0.0466 |
| CATACGGC | -0.156 |
| CATATTGA | 0.0287 |
| AGGTCGGA | 0.316 |
| CAGTTGTA | 0.00162 |
| CCCCGGCC | -0.173 |
| AGAGTAAG | 0.016 |
| AGTATATG | 0.00722 |
| ATCGGATC | -0.00393 |
| AGCGGTAT | 0.0737 |
| CTGTGCAC | -0.277 |
| TCTCTAAA | 0.107 |
| CACCCCTC | -0.352 |
| GCTTTTTA | 0.161 |
| CATCGGCG | -0.137 |
| AGTATCAG | -0.0501 |
| CTCTCGGA | 0.32 |
| CGACTTAA | 0.00564 |
| ACGTATTC | -0.0472 |
| GAGAATCA | 0.0959 |
| CCCTCGAC | -0.327 |

| Sequence | PBM E-score |
| --- | --- |
| ATATATAA | 0.351 |
| CCGACAAA | 0.313 |
| CGTTGCGC | -0.153 |
| TAATTAGA | 0.218 |
| ATCGGTAG | 0.0989 |
| ATATCGGG | -0.0571 |
| GAAACTGA | -0.0944 |
| CTCTCCGC | 0.18 |
| CAGAGTCC | 0.17 |
| TACTCCAA | -0.0372 |
| TGGACTAA | -0.104 |
| GACTCCTA | 0.0134 |
| GCCGGAAA | 0.244 |
| ACGTCTCA | -0.0462 |
| CTCCGAAA | 0.46 |
| CAGGAGTA | -0.157 |
| ACTTCGGC | 0.14 |
| CATGGGTC | -0.185 |
| AGCTCCTG | -0.238 |
| ATACGAGA | -0.0254 |
| GCCCGAAC | -0.00475 |
| GTTTCCGA | 0.332 |
